# Screens (PubChem)
# Shiga inhibitor: inhibitors of Shiga toxin in Vero cells | Vero cells, Shiga toxin protein synthesis inhibition reporter | inhibition, % at 38.7 µM | 290,000 tested, 9.2% active | AID 2315; in the data active means inhibition mostly above about 28%, no sharp cut-off; inactive means mostly below about 43%; further: 0% is about no effect
# CHX counter: counter-screen for Shiga toxin inhibitors: cycloheximide protein synthesis inhibition | cell reporter, cycloheximide protein synthesis inhibition counterscreen | max response, % | 300,000 tested, 12% active; in the data active means max response mostly above about 13%, no sharp cut-off; inactive means mostly below about 14%; further: read at 38.3 µM for the half of the compounds with a filed dose; 0% is about no effect
# Lassa entry inh: inhibitors of Lassa virus binding or cell entry; Potency, µM (titrated, usually from 37.9 µM), without a hit: at the top dose activity change, negative = inhibition, hits mostly inhibitors; Lassa virus pseudotype entry inhibition, cell reporter; AID 540256; 300,000 tested, 1.2% active; calls by dose curve; tested in HEK293 cells; further: potency means the concentration at half of the fitted maximal effect; on the % scale 0 is the no-effect control and ±100 the full control effect; nearly all actives have a fitted effect of over 50% in size
# MARV entry inh: blocks Marburg virus binding to or entry into cells; Potency, µM (doses to about 37.8 µM), without a hit: at the top dose activity change, negative = inhibition, usual class: inhibitors; AID 540276; Marburg virus pseudotyped entry inhibition, cell reporter; 300,000 tested, 1.8% active; calls by dose curve; tested in HEK293 cells; further: potency means the concentration at half of the fitted maximal effect; on the % scale 0 is the no-effect control and ±100 the full control effect
# Starred values were filed as active, the others as inactive; i = inactive; ? = inconclusive; . = not tested or not shown; [ ] = another dose, or the depositor's remark. Compounds with a hit are over-represented: about 12% of the library has one in this group of screens.
SMILES,Shiga inhibitor,CHX counter,Lassa entry inh,MARV entry inh
O=c1c2oc3ccccc3c2n(Cc2ccc(Cl)cc2)c(=O)n1Cc1ccc2c(c1)OCO2,.,.,8%[46.1 µM],.
Cc1ccc(NC(=O)CSc2nc3ccccc3c3nc4ccccc4n23)cc1,-7,-3,?,6.5µM*
Cc1csc(Nc2ccccc2C(F)(F)F)n1,39,21*,7%,-4%
O=C(CC(=O)Nc1ccccc1C(=O)O)NNC(=O)Cc1ccccc1,8,5,-10%,1%[46.1 µM]
CCC(=O)Oc1ccc(NC(=O)c2ccco2)cc1,33,7,0%[46.1 µM],24%[46.1 µM]
CCOC(=O)C1(CCc2ccccc2)CCN(C(=O)Cc2nonc2C)CC1,63*,14*,-24%,?
O=C(COc1ccccc1Cl)Nc1cc(NC(=O)COc2ccccc2Cl)cc(C(=O)O)c1,-9,-1,8.9µM*,?
O=C(OCC(=O)N1CCCC1)c1cnc(Cl)c(Cl)c1,.,.,?,-2%[46.1 µM]
COC1=CC(=O)OC(/C=C/c2ccccc2)C1 (centres undefined),47*,23*,15%,18%
COc1ccc(-c2cn3c(n2)sc2cc(C(=O)NCc4cccs4)ccc23)cc1,.,.,0%[46.1 µM],.
CC(=O)Nc1ccc(C2=NNC(=Nc3ccc(S(=O)(=O)N4CCOCC4)cc3)SC2)cc1,-2,-1,?,11µM*
CC(C)(C)C1CCC(=NOC(=O)c2ccc(F)cc2)CC1 (centres undefined),15,11,-21%,0%[46.1 µM]
C/C(=N/NC(=O)CNc1ccc(C)cc1)c1ccc(Cl)cc1,-3,-2,-34%,-7%
Cc1nc(C)c(-c2ccc(SCc3ccccc3C)nn2)s1,34*,45*,.,.
Cc1ccc(C(=O)N2CCCC(c3nc4c(nnn4Cc4ccccc4)c(=O)[nH]3)C2)cc1 (centres undefined),-6,2,-17%,18%
O=C(O)c1cccc(NS(=O)(=O)c2ccc3c(c2)C(=O)c2ccccc2C3=O)c1,20,16*,.,.
COc1ccc(-c2[nH]ncc2/C=N\NC(=O)c2ccc(Br)o2)cc1OC,34*,19*,-2%,15%
Cc1c(N=C2NN=C(c3ccc(Cl)cc3)CS2)c(=O)n(-c2ccccc2)n1C,26,30,-16%,7%[46.1 µM]
C[C@@H](C(=O)Nc1ccc2c(c1)OCCO2)n1nnc2ccccc2c1=O,107*,45*,-20%[46.1 µM],1%[46.1 µM]
CCOc1ccc(NC(=O)c2ccc(NC(=O)c3ccc(CN4CCOCC4)cc3)cc2)cc1,32,6,.,.
C[C@H](N)C(=O)N[C@@H](CO)C(=O)N[C@H](C(=O)N[C@H](C(=O)N[C@H](C(=O)N[C@@H](CC(N)=O)C(=O)N[C@@H](Cc1ccc(O)cc1)C(=O)N[C@H](C(=O)O)[C@@H](C)O)[C@@H](C)O)[C@@H](C)O)[C@@H](C)O,-16,-5,.,.
COc1ccc(-c2oc3ccccc3c(=O)c2OC(C)=O)cc1,68*,34*,?,?
COc1ccc(-c2cn[nH]c2C)cc1,-3,1,-27%,0%[14.2 µM]
COc1ccc(NC(=O)/C=C/c2ccc(Br)o2)cn1,86*,20*,9%,6%[46.1 µM]
COc1ccc(OC)c(NC(=O)Nc2ccc(Cl)cc2)c1,31,10,7%,-12%
SMILES,Shiga inhibitor,CHX counter,Lassa entry inh,MARV entry inh
CC(=O)OC[C@H]1O[C@H](CC=NOCC[C@@H]2C=C[C@@H](OC(C)=O)[C@@H](COC(C)=O)O2)C=C[C@@H]1OC(C)=O,.,.,.,10%[14.2 µM]
COc1cccc(CNC(=O)C(Cc2ccccc2)NS(=O)(=O)c2ccc3c(c2)oc(=O)n3C)c1 (centres undefined),.,.,1%[46.1 µM],16%[46.1 µM]
COc1cccc(C(=O)/C=C2\Sc3ccccc3N2C)c1,84*,31*,?,?
COc1cccc(/C=C2\SC(N3CCC(C)CC3)=NC2=O)c1OC,30,13*,.,.
Cc1ccc2c(Cl)c(C(=O)Nc3ccc4c(c3)OCO4)sc2c1,91*,19*,?,-11%
S=C(NCC1CCCO1)N1CCN(Cc2ccccc2)CC1 (centres undefined),6,7,14%,3%[46.1 µM]
NC[C@@H](O)c1ccc(O)c(O)c1,-2,-9,.,14µM*
COc1ccc(OCCOc2cccc(C=C3C(=O)NC(=O)NC3=O)c2)cc1,33*,33*,.,.
COc1ccc(NC(=O)C2CCN(S(=O)(=O)c3ccc4[nH]c(=O)ccc4c3)CC2)c(OC)c1,.,.,-5%[46.1 µM],.
O=C(Nc1ccc(Cl)cc1)N1CCSCC1,21,7,-2%,27%
CCC(C)NC(=O)/C=C/c1cccs1 (centres undefined),10,13,6%,?
Cn1ncc([N+](=O)[O-])c1C(=O)Nc1ccc2c(c1)OCCO2,54*,33*,12%,2%[46.1 µM]
Cc1ccc(-c2nnn3c2nc(NC2CCC(C)CC2)c2ccccc23)cc1 (centres undefined),.,.,14%[46.1 µM],25%[46.1 µM]
c1ccc2c(c1)ncn2CCN1CCCCC1,-1,-1,-4%,3%[46.1 µM]
CSCCC(NS(=O)(=O)c1ccc(C)cc1C)C(=O)Nc1cccnc1 (centres undefined),.,.,-4%,-19%
CN(CC(=O)Nc1ccc(Cl)c(C(F)(F)F)c1)C(=O)/C=C/c1ccco1,37*,14,-1%,?
CC(=O)Nc1ccc2nc(-c3ccccn3)[nH]c2c1,74*,46*,?,10%
Cc1cc(C)nc(SCc2csc(N)n2)n1,64,28*,15%,9%[46.1 µM]
CC(=O)N1CCSc2ccc(S(=O)(=O)Nc3ccc(C)cc3)cc21,13,-9,-6%[46.1 µM],-20%[46.1 µM]
O=Cc1c(N2CCSCC2)nc2ccccn2c1=O,1,1,15%,14%
CC(=O)c1sc2nc(C)cc(C)c2c1N,-3,-5,-3%,23%
O=C(Nc1ccccc1Cl)C1CCN(Cc2cnn(-c3ccccc3)c2-n2cccc2)CC1,24,27*,-23%,?
O=C(/C=C/c1cccs1)Nc1ccncc1,63*,44*,13%,-1%
CCc1ccccc1NC(=O)C1CCN(C(=O)N2CCOc3ccccc32)CC1,-6,-3,.,.
Cc1ccc(C(=O)NC(=S)NNC(=O)c2ccccc2O)cc1,54*,19*,-27%,?
SMILES,Shiga inhibitor,CHX counter,Lassa entry inh,MARV entry inh
COc1ccccc1NC(=O)C(=O)N/N=C(\C)CC(=O)Nc1ccccn1,23,11,.,.
CSc1ncc(CN2CCCC(C(=O)c3cccc(Cl)c3)C2)cn1 (centres undefined),-2,-3,1%[46.1 µM],?
CNC(=O)c1nc(C)c(C2(C)CC(c3ccccc3)=NO2)s1 (centres undefined),-6,3,.,.
O=C(Nc1ccc2nc(-c3cccnc3)[nH]c2c1)c1ccccc1F,28,15*,?,-26%
Cc1ccc(NC(=O)/C=C/c2ccccc2)c(Br)c1,.,.,5%[46.1 µM],.
CC1CN=C(Nc2cccc3ccccc23)S1 (centres undefined),37,19*,?,5%
Cc1cccc(/C=c2\s/c(=C\C(=O)C(C)(C)C)[nH]c2=O)c1,41,23*,?,-12%
Cc1ccc(/C=N/c2sc(Cc3ccccc3)c(C)c2C(N)=O)o1,-6,-4,?,?
Cc1cc(Cl)c2oc(C(=O)N(C)CCCCN3CCOCC3)c(C)c2c1,-2,-1,1%[46.1 µM],0%[46.1 µM]
COc1ccc(OCc2cc(C(=O)NC(C)c3cnn(C)c3)no2)c(Cl)c1 (centres undefined),47*,38*,?,-2%[46.1 µM]
COc1ccc(C(=O)O)cc1S(=O)(=O)NCc1ccccn1,-13,-5,15%,4%
COc1ccc(Nc2nccc3c2nnn3C)cc1,97*,45*,-5%,?
COc1cc(/C=N\Nc2nncn2N)ccc1OC(C)=O,19,17*,?,?
Cn1c(SCC(=O)c2ccccc2)nnc1-c1cccs1,86*,25*,.,.
